Results as given in PubChem BioAssay.
Active and inactive are the calls of the source.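 Rule for the calls, unless noted: active = inhibition above 20% together with a positive visual image hit; inconclusive = visual image hit but inhibition not above 20%; inactive = no visual image hit.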

Experiments:
[1] = inhibitors of TNFa-induced NFkB p65 translocation, primary screen, imaging, HUVEC, MLSMR starter and 10KST1 sets (AID 438); settings: HUVEC TNFa-induced p65 nuclear translocation; cell count: measured here: nuclei count (cytotoxicity indicator), at 2.08 µM; inhibition: at 2 µM, stronger effect = higher value, 0% TNFa-plus-vehicle, 100% no-TNFa wells;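 note: compound added about 3h40 before a 20 min TNFalpha stimulation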;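 for inhibition: signal is the nuclear over cytoplasmic p65 intensity ratio per well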
[2] = inhibitors of mutant huntingtin aggregation, primary screen, imaging, exon1htt(103Q)mCFP cells, high-content imaging (AID 483;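 active = visual image review flags a hit and inhibition of aggregation exceeds 20%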;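 note: compound exposure lasted 3 days before fixation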;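 for nuclei count: percent of the per-plate median nuclei count of sample wells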); settings: exon1htt(103Q)mCFP cell line, aggregate imaging, at 2 µM; inhibition of aggregation: stronger effect = higher value; nuclei count: measured here: cell count, toxicity
[3] = inhibitors of E-selectin induction by TNFa, primary screen, imaging, HUVEC, immunofluorescence, MLSMR starter and 10KST1 sets (AID 487;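 active = visually confirmed hit in the image check and inhibition above 20%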;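 for inhibition: signal is fraction of cell area covered by stained E-selectin grains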;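 for nuclei count: 100% = median nuclei count of all wells on the same plate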); settings: HUVEC TNFalpha-induced E-selectin immunofluorescence imaging, at 2 µM; inhibition: stronger effect = higher value; nuclei count: measured here: cell number, toxicity
[4] = molecular target: Voltage-gated potassium channel subunit beta-2 (Rattus norvegicus) (UniProt P62483); test: KvBeta enzyme negative modulators, primary screen, biochemical, NADPH fluorescence (AID 622;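 active = fluorescence slope higher than the sample average by over 3 SD, cut at about -0.22 in these data, passing the limit was not always enough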;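 note: slope of raw intensity against log time taken from 70 to 1610 s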); settings: recombinant KvBeta, 4-cyanobenzaldehyde reduction, at 10 µM, stronger effect = higher value
[5] = molecular target: Voltage-gated potassium channel subunit beta-2 (Rattus norvegicus) (UniProt P62483); test: KvBeta positive modulators, primary screen, biochemical, NADPH fluorescence (AID 623;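 active = NADPH fluorescence slope more negative than the mean of all samples by about 3 SD, 99.7% confidence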;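 note: fluorescence intensity change per second fitted from 20 to 320 s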); settings: Recombinant KvBeta, NADPH fluorescence decrease slope, 10 min; at 10 µM; stronger effect = lower value
[6] = molecular target: Alpha-2C adrenergic receptor (Homo sapiens) (UniProt P18825); test: modulators of alpha2C/GIRK thallium flux, primary screen, cell-based, HEK293 alpha2C/GIRK1/2 (AID 624;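 active = fluorescence slope after compound addition differing from the mean of all screened samples at 99.7% confidence, in either direction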;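 note: slope of fluorescence ratio to pre-addition baseline per second over 15 to 24 s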); settings: thallium flux BTC fluorescence, at 10 µM, actives lie on both sides
[7] = inhibitors of Sendai virus-induced IRF3 signaling, primary screen, TLR/RLR signaling modifier project, cell-based, Sendai virus stimulus, luciferase, 10K MLSCN set (AID 602276;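 active = inhibition at or above 50% at 10 µM; inactive = inhibition below 50%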;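 note: firefly luciferase from ISG56 promoter only with Renilla not read in this screen; 0% = Sendai virus plus DMSO and 100% = medium plus DMSO without virus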); settings: HEK293 RL24 IRF3 luciferase reporter, at 10 µM, stronger effect = higher value
[8] = inhibitors of poly I:C-induced TLR3 signaling, primary screen, cell-based, poly I:C stimulus, luciferase, 10K MLSCN set (AID 602277;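 active = inhibition of the reporter signal at or above 50%; inactive = inhibition below 50%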); settings: HEK293-TLR3 RL24 IRF3 luciferase reporter, at 10 µM, stronger effect = higher value

Sequence of Voltage-gated potassium channel subunit beta-2 (Rattus norvegicus) (P62483 whole entry, looked up): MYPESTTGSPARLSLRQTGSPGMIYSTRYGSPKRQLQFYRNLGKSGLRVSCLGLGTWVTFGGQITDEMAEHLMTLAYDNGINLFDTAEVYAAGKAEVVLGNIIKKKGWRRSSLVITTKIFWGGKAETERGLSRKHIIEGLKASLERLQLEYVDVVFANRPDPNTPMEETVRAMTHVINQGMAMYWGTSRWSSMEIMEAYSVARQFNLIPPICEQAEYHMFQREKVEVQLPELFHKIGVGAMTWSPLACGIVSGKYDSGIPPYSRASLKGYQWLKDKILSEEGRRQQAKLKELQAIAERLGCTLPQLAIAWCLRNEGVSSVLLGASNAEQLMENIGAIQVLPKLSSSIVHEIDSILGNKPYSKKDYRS
Sequence of Alpha-2C adrenergic receptor (Homo sapiens) (P18825 whole entry, looked up): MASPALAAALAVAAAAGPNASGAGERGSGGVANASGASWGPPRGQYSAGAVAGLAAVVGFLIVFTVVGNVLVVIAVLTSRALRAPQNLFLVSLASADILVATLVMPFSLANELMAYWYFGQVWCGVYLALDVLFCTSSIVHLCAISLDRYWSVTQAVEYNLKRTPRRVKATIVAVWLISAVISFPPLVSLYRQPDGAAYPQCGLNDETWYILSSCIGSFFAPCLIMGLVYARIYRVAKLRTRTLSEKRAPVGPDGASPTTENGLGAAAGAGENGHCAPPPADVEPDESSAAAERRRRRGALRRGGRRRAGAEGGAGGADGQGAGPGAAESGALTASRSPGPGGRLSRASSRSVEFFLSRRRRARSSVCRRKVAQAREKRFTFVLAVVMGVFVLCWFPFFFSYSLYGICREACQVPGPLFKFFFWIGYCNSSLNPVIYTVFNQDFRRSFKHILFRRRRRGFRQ

SMILES | cell count [1] | inhibition [1] | inhibition of aggregation [2] | nuclei count [2] [%] | inhibition [3] | nuclei count [3] [%] | fluorescence slope [4] | NADPH fluorescence slope [5] | slope [6] | inhibition [7] | inhibition [8]
CCOCC(=O)Nc1ccc(S(=O)(=O)N2CCOCC2)cc1 | 283 | -3.2% (inactive) | 16.5% (inactive) | 89.1 | -6.7% (inactive) | 73.9 | -0.418 (inactive) | 5.9e-06 (inactive) | 0.00604 (inactive) | 12% (inactive) | 19.7% (inactive)
CC(=O)Nc1sc2c(c1C#N)CCCCC2 | 349 | 0.8% (inactive) | 12.1% (inactive) | 78.3 | -76.6% (inactive) | 115 | -0.396 (inactive) | -5.5e-05 (inactive) | 0.00723 (inactive) | -1.89% (inactive) | -4.1% (inactive)
CC(=O)Nc1ccc(NS(=O)(=O)c2ccc(Cl)c(C(=O)O)c2)cc1 | 688 | -3.9% (inactive) | 11.4% (inactive) | 124 | -37.3% (inactive) | 128 | -0.42 (inactive) | -3.1e-05 (inactive) | 0.00403 (inactive) | -2.13% (inactive) | 20.4% (inactive)
CCOC(=O)c1nnc2cc(-c3ccc(Br)cc3)nn2c1C | 606 | -1.7% (inactive) | -4.4% (inactive) | 98.8 | -89.5% (inactive) | 105 | -0.558 (inactive) | -6.5e-06 (inactive) | 0.006 (inactive) | -72.6% (inactive) | -129% (inactive)
O=C(CSc1nnc(-c2ccccc2)o1)N1CCc2ccccc2C1 | 400 | -4.2% (inactive) | 2.7% (inactive) | 101 | -104% (inactive) | 121 | -0.382 (inactive) | -6.2e-05 (inactive) | 0.00577 (inactive) | 7.64% (inactive) | 22.9% (inactive)
Cc1ccccc1CN1CCN(C(=O)c2cccc(F)c2)CC1 | 284 | -13% (inactive) | 14.5% (inactive) | 91.7 | 2.5% (inactive) | 119 | -0.411 (inactive) | -1.4e-05 (inactive) | 0.00429 (inactive) | 7.31% (inactive) | 12% (inactive)
O=C(C1CCCO1)N1CCc2ccccc21 (centres undefined) | 445 | 6% (inactive) | -16.9% (inactive) | 108 | -32.9% (inactive) | 108 | -0.404 (inactive) | 5.9e-05 (inactive) | 0.00647 (inactive) | 9.45% (inactive) | 36.8% (inactive)
Cc1cc(C)nc(N2CCC(C(=O)Nc3ccc4c(c3)CCC4)CC2)n1 | 338 | 6.3% (inactive) | 17.6% (inactive) | 92 | -103% (inactive) | 120 | -0.405 (inactive) | -6.3e-05 (inactive) | 0.00372 (inactive) | 5.67% (inactive) | 24.8% (inactive)
CCN1CCN(CCCNC(=O)c2cc3sccc3n2CC)CC1 | 605 | 11% (inactive) | -0.9% (inactive) | 105 | 37.9% (inactive) | 108 | -0.586 (inactive) | -3.5e-05 (inactive) | 0.00699 (inactive) | -14.9% (inactive) | 15.5% (inactive)
COc1ccc(C)cc1S(=O)(=O)N(C)CC(=O)Nc1ccc2c(c1)OCCO2 | 489 | -8.1% (inactive) | 7.6% (inactive) | 92.1 | 22.5% (inactive) | 110 | -0.427 (inactive) | 3.4e-05 (inactive) | 0.00534 (inactive) | -4.31% (inactive) | -10.2% (inactive)
COc1ccc(NC(=O)CSc2nc3c(c(=O)n2-c2ccc(F)cc2)SCC3)c(OC)c1 | 339 | 0.6% (inactive) | -14.2% (inactive) | 109 | -407% (inactive) | 114 | -0.474 (inactive) | -1.7e-05 (inactive) | 0.00491 (inactive) | 19.4% (inactive) | 26.7% (inactive)
CC(C)=CCC(C)(C)C1OCCN1C(=O)c1ccccc1 (centres undefined) | 450 | 1.5% (inactive) | 1.2% (inactive) | 116 | 10.2% (inactive) | 106 | -0.444 (inactive) | 2e-05 (inactive) | 0.00511 (inactive) | 8.82% (inactive) | 12.9% (inactive)
CCOC(=O)C1=C(C)NC(=O)NC1c1ccc(Br)s1 (centres undefined) | 516 | 1.2% (inactive) | 5.5% (inactive) | 105 | 28.9% (inactive) | 104 | -0.502 (inactive) | -6.2e-05 (inactive) | 0.00543 (inactive) | 11.8% (inactive) | 12.6% (inactive)
CN(C)S(=O)(=O)Nc1ccccc1C(N)=O | 425 | -9.8% (inactive) | -9.1% (inactive) | 102 | -21.7% (inactive) | 109 | -0.355 (inactive) | -3.8e-05 (inactive) | 0.00484 (inactive) | 15.1% (inactive) | 11.7% (inactive)
